The values below come from PubChem BioAssay (EPA / NIEHS).

Inconclusive results are not listed. The source made the active and inactive calls. The calls were made as follows: active = hit-call score of the fitted dose curve at least 0.9, where 1 is the maximum; inconclusive = response in the unintended direction; inactive = score below 0.9.

AR (gene 367), sequence (P10275 whole entry, looked up): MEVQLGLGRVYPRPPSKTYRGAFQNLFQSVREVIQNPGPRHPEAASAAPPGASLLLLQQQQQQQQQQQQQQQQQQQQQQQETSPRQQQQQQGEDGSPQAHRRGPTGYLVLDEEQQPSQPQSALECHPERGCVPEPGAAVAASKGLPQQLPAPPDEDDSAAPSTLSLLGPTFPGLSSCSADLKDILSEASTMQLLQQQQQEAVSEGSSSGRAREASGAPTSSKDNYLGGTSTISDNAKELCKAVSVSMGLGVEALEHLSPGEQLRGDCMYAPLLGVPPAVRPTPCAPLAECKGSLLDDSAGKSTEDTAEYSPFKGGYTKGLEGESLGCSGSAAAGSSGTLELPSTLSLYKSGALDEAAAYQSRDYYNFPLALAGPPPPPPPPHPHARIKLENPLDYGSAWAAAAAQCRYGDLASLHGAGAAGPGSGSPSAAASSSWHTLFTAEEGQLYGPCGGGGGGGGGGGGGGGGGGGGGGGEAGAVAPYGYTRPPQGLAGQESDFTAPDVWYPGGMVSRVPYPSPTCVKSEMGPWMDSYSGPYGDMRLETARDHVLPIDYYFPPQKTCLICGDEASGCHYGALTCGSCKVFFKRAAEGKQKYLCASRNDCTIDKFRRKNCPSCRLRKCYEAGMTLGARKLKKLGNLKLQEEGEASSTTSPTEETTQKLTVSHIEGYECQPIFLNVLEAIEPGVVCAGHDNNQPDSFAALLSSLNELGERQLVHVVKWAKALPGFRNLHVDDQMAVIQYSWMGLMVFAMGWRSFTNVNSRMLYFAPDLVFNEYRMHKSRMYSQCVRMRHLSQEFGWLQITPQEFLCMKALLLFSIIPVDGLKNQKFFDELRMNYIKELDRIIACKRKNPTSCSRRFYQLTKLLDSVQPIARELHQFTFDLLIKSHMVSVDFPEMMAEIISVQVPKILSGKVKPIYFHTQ

The target in the test is AR (gene 367) (UniProt P10275). Put plainly: ACEA_AR_agonist_80hr: ACEA Biosciences xCELLigence Real-Time Cell Analysis on Androgen Receptor Agonism for Proliferation (AID 2283783).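 Also: hits increase impedance growth signal above DMSO baseline.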 Here is the method:
ACEA_AR_agonist is a cell-based, single-readout assay that uses 22Rv1, a human prostate cancer cell line, with measurements taken at 80 hours after chemical dosing in a 384-well plate, although TO5 and TO6 (mc0.srcf) used a 96-well plate. Differences in plate size can be ignored given data normalization.ACEA_AR_agonist_80hr is one of two assay component(s) measured or calculated from the ACEA_AR assay. It is designed to make measurements of real-time cell-growth kinetics, a form of growth reporter, as detected with electrical impedance signals by Real-Time Cell Electrode Sensor (RT-CES) technology.Data from the assay component ACEA_AR_agonist_80hr was analyzed in the positive analysis fitting direction relative to DMSO as the negative control and baseline of activity. Using a type of growth reporter, measures of the cells for gain-of-signal activity can be used to understand the signaling at the pathway-level as they relate to the geneAR Furthermore, this assay endpoint can be referred to as a primary readout, because this assay has produced multiple assay endpoints where this one serves a signaling function. To generalize the intended target to other relatable targets, this assay endpoint is annotated to the nuclear receptor intended target family, where the subfamily is steroidal.
The xCELLigence system Multi-E-Plate stations were used to measure the time-dependent response to chemicals. Each compound was tested in an eight-point, 1:4 serial dilution series starting at a maximum final concentration of 100 uM. A maximum starting concentration of 0.5% DMSO was present in the 100 uM chemical samples and was diluted along with the test article dilution series. The screen was performed in biological duplicate using two separate, 96-well, E-Plates 96 for each dilution series (n = 2). Positive controls (MG132 and testosterone) and a negative control (assay media) were tested in quadruplicate on each testing plate. […] Reference compounds were tested with 8 concentrations with 1:5 serial dilutions. All screening was carried out by ACEA Biosciences, Inc. (San Diego, CA). 22Rv1 cells purchased from ATCC were maintained in media supplemented with 10% fetal bovine serum (FBS). Before screening, 22Rv1 cells were preconditioned in assay medium. Cells were then detached and seeded in E-Plates 96 in assay medium. After overnight monitoring of growth once every hour, compounds were added to […] cells and remained in the medium until the end of the experiment. Cellular responses were then recorded once every 5 min for the first 5 h, and once every hour for an additional 100 h.
Turning to `CC(C)c1ccc2cc(C(C)C)ccc2c1`, the result was inactive.

Turning to `CCCc1ccc(OC)cc1`, the result was inactive.

For the molecule `CCCCC/C=C\CCC=O`, the outcome was inactive.

On to `Oc1ccc(Cl)cc1Cc1cc(Cl)ccc1O`, for which the molecule was classed as inactive.
